According to PubChem BioAssay:
The source made the active and inactive calls.

Assays:
[1] = system: Human papillomavirus type 1a protein E7 (residues 44-93); experiment: HPV1a E7 fragment binders on microarrays, primary screen, biochemical, small-molecule microarray, residues 44-93, 635 nm fluorescence (AID 1108); conditions: small-molecule microarray binding, fluorescence 635 nm; higher = more signal;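 note: E7 fragment applied at 1 µg/mL in TBST for 1 h at 4 C; score combines spot fluorescence with its signal to noise ratio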
[2] = modulators of HCV replicon luciferase signal, primary screen, HCV replication inhibitor project, Huh7 cells, luciferase reporter (AID 1109); conditions: 48 h, higher = more signal;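 note: huh7 hepatoma cells harbouring a luciferase neomycin HCV replicon reporter; luciferase luminescence as measure of HCV replicon replication; test concentration not given here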
[3] = biological target: Left-right determination factor 2 (Homo sapiens) (UniProt O00292); experiment: LEFTY2 binders on small-molecule microarrays, primary screen, biochemical, small-molecule microarray, 635 nm fluorescence scan (AID 1110); conditions: LEFTY2 binding, higher = more signal
[4] = biological target: Calmodulin-1 (Homo sapiens) (UniProt P0DP23); experiment: CALM1 binders on microarrays, EGTA buffer, profiling panel, biochemical, small-molecule microarray, Cy5-labelled CALM1 (AID 1111); conditions: Cy5-CALM1 binding fluorescence, higher = more signal;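 note: labelled calmodulin applied in Tris saline Tween buffer holding calcium plus EGTA and DTT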
[5] = biological target: Calmodulin-1 (Homo sapiens) (UniProt P0DP23); experiment: calcium-bound CALM1 binders on microarrays, profiling panel, artefact control for SMM control-protein annotation, biochemical, small-molecule microarray, Cy5-labelled CALM1, plus calcium (AID 1112); conditions: Cy5-CALM1 binding fluorescence, higher = more signal;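 note: score merges spot fluorescence with signal to noise from triplicate slides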
[6] = small-molecule microarray binders of probe aWnt5a, primary screen, biochemical, biotinylated probe, 635/667 nm fluorescence (AID 1113); conditions: higher = more signal;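 note: score merges 667 nm fluorescence intensity with signal-to-noise per printed feature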
[7] = small-molecule microarray binders of probe aShh, primary screen, biochemical, biotinylated probe, 635/667 nm fluorescence (AID 1114); conditions: higher = more signal;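 note: probe is biotin-labelled aShh protein from a stem cell growth factor screen; measures binding of labelled protein to compounds printed on the slide; score merges feature fluorescence at 667 nm with signal-to-noise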
[8] = small-molecule microarray binders of probe aNog, primary screen, biochemical, biotinylated probe, 635/667 nm fluorescence (AID 1115); conditions: higher = more signal;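 note: probe is biotinylated aNog protein used at 0.15 µg/mL for 1 h at 4 C; z-score combines 667 nm fluorescence of each spot with its signal to noise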
[9] = biological target: Torsin-1A-interacting protein 1 (Homo sapiens) (UniProt Q5JTV8); experiment: LAP1 binders from COS7 cell lysate, primary screen, small-molecule microarray, 635/667 nm fluorescence (AID 1116); conditions: COS7-hLAP1 lysate binding, 635 nm fluorescence, higher = more signal
[10] = biological target: Alpha-bungarotoxin (Bungarus multicinctus) (UniProt P60615); experiment: alpha-bungarotoxin binders on microarray, profiling panel, artefact control for SMM control protein annotation, biochemical, small-molecule microarray, Alexa647 label, 635/667 nm fluorescence (AID 1117); conditions: alpha-BTX-A647 binding fluorescence, higher = more signal
[11] = biological target: Albumin (Bos taurus) (UniProt P02769); experiment: bovine serum albumin binders on microarray, profiling panel, artefact control for SMM control protein annotation, biochemical, small-molecule microarray, Alexa647 label, 635/667 nm fluorescence (AID 1118); conditions: BSA-A647 binding, fluorescence 635 nm, higher = more signal;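 note: score merges 667 nm emission intensity and signal-to-noise per printed compound spot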
[12] = small-molecule microarray binders of probe aXIP, primary screen, biochemical, NeuroSMM set, 635/667 nm fluorescence (AID 1119); conditions: higher = more signal, called active from +8 up or from −8 down;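 note: probe is the protein aXip251-270 applied at 1 µg/mL to compound-printed slides; binding of probe to printed compounds measured as 667 nm fluorescence plus signal to noise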
[13] = small-molecule binders of probe aNOTCH3, primary screen, biochemical, small-molecule microarray, 635/667 nm fluorescence (AID 1120); conditions: higher = more signal;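 note: probe is a biotin-tagged antibody raised against NOTCH3 rather than NOTCH3 protein; score merges spot fluorescence near 667 nm with spot signal to noise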
[14] = small-molecule binders of probe aNOTCH2, primary screen, biochemical, small-molecule microarray, 635/667 nm fluorescence (AID 1121); conditions: higher = more signal;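 note: score merges feature fluorescence read at 667 nm with its signal to noise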
[15] = biological target: Carbonic anhydrase 2 (Homo sapiens) (UniProt P00918); experiment: CAII small-molecule binders, profiling panel, biochemical, small-molecule microarray, Alexa647-labelled CAII (AID 1122); conditions: CAII-A647 binding fluorescence, higher = more signal
[16] = COS7 lysate on small-molecule microarray, probe aHis, 635 nm (AID 1123); conditions: COS7 cell lysate, fluorescence, higher = more signal;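 note: z-score combines 667nm fluorescence intensity with signal-to-noise per printed compound spot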
[17] = compound binding in COS7 lysate, probe aLAP1, primary screen, cell lysate, small-molecule microarray (AID 1124); conditions: probe aLAP1, fluorescence, higher = more signal;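 note: lysate comes from COS7 cells expressing LAP1 and is applied at 0.3 µg/mL; score merges spot fluorescence near 667 nm with signal-to-noise over triplicate slides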
[18] = system: Sam68 (KHDRBS1); experiment: Sam68 small-molecule binders, primary screen, biochemical, small-molecule microarray, 635 nm fluorescence (AID 1125); conditions: small-molecule microarray binding, higher = more signal;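 note: score merges 667 nm channel intensity with signal to noise over triplicate slides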
[19] = system: Chordin-like protein 2 (CHRDL2); experiment: CHRDL2 small-molecule binders, primary screen, biochemical, small-molecule microarray, 635 nm fluorescence (AID 1126); conditions: small-molecule microarray binding, fluorescence 635 nm; higher = more signal;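 note: printed compound slides probed with Chrdl2 protein at 4 µg/mL for 1 h at 4 C; score merges 667 nm emission intensity with signal to noise over three replicate slides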
[20] = biological target: Concanavalin-A (Canavalia ensiformis) (UniProt P02866); experiment: ConA small-molecule binders, primary screen, artefact control for SMM control protein annotation, biochemical, small-molecule microarray, Alexa647 label, 635 nm (AID 1127); conditions: ConA-A647 binding fluorescence, higher = more signal;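 note: z combines 667 nm emission intensity with signal-to-noise across three replicate slides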
Concanavalin-A (Canavalia ensiformis), sequence (P02866 whole entry, looked up): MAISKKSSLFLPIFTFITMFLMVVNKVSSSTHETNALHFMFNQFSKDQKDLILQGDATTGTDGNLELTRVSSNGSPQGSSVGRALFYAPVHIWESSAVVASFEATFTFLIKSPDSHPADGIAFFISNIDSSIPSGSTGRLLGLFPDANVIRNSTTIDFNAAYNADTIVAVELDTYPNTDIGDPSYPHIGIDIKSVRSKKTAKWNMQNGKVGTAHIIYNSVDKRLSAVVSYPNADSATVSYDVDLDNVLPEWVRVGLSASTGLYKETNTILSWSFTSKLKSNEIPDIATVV

Alpha-bungarotoxin (Bungarus multicinctus), sequence (P60615 whole entry, looked up): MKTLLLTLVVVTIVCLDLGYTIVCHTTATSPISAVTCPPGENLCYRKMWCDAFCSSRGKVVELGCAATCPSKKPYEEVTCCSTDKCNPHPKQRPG
Albumin (Bos taurus), sequence (P02769 whole entry, looked up): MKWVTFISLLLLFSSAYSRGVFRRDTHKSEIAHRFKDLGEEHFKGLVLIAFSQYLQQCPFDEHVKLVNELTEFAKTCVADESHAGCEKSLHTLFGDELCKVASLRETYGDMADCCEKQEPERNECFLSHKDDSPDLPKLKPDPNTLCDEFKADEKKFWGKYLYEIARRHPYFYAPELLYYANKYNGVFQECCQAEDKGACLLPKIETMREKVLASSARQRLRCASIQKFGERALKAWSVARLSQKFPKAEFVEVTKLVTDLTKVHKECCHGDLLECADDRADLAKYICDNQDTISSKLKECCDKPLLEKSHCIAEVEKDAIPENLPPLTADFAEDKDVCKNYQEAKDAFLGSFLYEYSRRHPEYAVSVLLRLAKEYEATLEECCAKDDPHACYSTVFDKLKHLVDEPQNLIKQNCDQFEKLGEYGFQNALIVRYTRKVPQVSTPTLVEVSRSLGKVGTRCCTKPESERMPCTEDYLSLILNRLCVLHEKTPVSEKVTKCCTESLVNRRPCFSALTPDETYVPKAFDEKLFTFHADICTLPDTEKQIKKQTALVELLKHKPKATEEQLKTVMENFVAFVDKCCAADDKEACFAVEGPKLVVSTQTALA
Torsin-1A-interacting protein 1 (Homo sapiens), sequence (Q5JTV8 whole entry, looked up): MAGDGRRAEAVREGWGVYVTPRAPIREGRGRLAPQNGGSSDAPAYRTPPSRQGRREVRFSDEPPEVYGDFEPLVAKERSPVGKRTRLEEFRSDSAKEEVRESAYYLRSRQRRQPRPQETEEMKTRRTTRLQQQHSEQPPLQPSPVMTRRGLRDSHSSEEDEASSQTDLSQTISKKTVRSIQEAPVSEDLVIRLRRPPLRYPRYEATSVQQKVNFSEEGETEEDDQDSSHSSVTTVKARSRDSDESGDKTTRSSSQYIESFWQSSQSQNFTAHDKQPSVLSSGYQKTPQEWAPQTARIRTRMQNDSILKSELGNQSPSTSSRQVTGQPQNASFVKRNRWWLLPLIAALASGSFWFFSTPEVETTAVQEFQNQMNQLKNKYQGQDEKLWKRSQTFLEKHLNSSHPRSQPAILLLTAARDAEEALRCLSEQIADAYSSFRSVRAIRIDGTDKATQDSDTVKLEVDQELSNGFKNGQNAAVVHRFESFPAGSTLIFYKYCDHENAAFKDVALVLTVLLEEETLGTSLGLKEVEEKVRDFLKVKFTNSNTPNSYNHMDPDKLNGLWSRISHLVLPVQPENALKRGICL
Left-right determination factor 2 (Homo sapiens), sequence (O00292 whole entry, looked up): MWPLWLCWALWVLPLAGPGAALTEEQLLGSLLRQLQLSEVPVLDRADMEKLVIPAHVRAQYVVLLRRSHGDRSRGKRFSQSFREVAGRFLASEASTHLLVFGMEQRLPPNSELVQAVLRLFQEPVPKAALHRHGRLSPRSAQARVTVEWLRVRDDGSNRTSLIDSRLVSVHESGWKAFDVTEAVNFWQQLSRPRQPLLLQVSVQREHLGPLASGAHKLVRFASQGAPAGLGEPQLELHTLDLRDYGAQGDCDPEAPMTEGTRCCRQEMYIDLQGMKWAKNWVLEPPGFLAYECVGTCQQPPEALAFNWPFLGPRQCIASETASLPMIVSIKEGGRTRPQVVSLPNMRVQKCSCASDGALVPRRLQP

Compound | composite z-score [1] | z-score [2] | composite z-score [3] | composite z-score [4] | composite z-score [5] | composite z-score [6] | composite z-score [7] | composite z-score [8] | composite z-score [9] | composite z-score [10] | composite z-score [11] | composite Z-score [12] | composite z-score [13] | composite z-score [14] | composite z-score [15] | composite z-score [16] | composite z-score [17] | composite z-score [18] | composite z-score [19] | composite z-score [20]
COC(=O)c1c2oc(c1C(=O)OC)C(=O)N(C)Cc1cn(nn1)C[C@H](Cc1ccccc1)NC(=O)N[C@H](CO)CC2 | -1.07 | -1.18 | -0.683 | -0.633 | -0.197 | -0.246 | -0.154 | -0.299 | -0.641 | -0.277 | -0.56 | -0.2 (inactive) | -0.155 | -0.18 | -0.41 | -0.69 | -0.161 | -0.947 | -0.516 | -1.17
O=C1O[C@H](c2ccccc2)[C@H](c2ccccc2)N2[C@H]1[C@@H](C(=O)O)[C@]1(C(=O)Nc3ccc(C#CC4=CCCCC4)cc31)[C@H]2c1ccc(O)cc1 | 1.33 | -0.955 | 0.658 | -0.461 | -0.283 | -0.0792 | 0.0284 | -0.213 | 0.499 | -0.188 | 0.562 | 0.235 (inactive) | 0.0445 | -0.105 | 0.627 | 1.51 | 0.384 | 0.712 | 0.285 | 0.997
Cc1ccc(S[C@]2(C(=O)NCC(F)(F)F)CC(=O)N(Cc3ccccc3)[C@@H]2c2ccc(CO)cc2I)cc1 | 0.503 | -2.48 | -0.842 | -0.0153 | 0.517 | -0.0203 | -0.0362 | 0.358 | 0.349 | 1.36 | 0.132 | 0.184 (inactive) | -0.212 | -0.183 | 0.679 | 1.21 | 1.57 | 0.0687 | -0.151 | -0.203
C=C(C(=O)CC[C@@H](OC(C)=O)c1ccc(CO)o1)C(C)C | -0.306 | -1.25 | 0.13 | -0.299 | -0.89 | -0.1 | 0.213 | 0.149 | 1.73 | 0.844 | -0.307 | 1.58 (inactive) | 0.706 | -0.0911 | 0.846 | 0.445 | 0.119 | 0.285 | 0.8 | 0.771
O=C(NCC(F)(F)F)[C@@H]1c2ccccc2C(=O)N(Cc2cc(F)cc(C(F)(F)F)c2)[C@H]1c1ccc(CO)cc1 | 0.463 | -0.661 | -1.53 | 0.152 | 0.712 | -0.096 | -0.0709 | -0.074 | -0.468 | -0.758 | -0.463 | 0.57 (inactive) | -0.355 | -0.0644 | 0.295 | 0.837 | -0.0879 | -0.639 | -1.11 | -0.236
